The source of these data is PubChem BioAssay AID1259311 (ICCB-Longwood Screening Facility, Harvard Medical School, 2017).

In general, inhibition refers to the relative decrease from the control value, in per cent.

Values joined by “and” are separate entries in the source; they are usually repeats but may differ in a detail not shown here. Identical values can stand only once. In all, about 330,000 compounds went through this assay and about 1,100 (0.33%) were called active. The sample as a whole holds a higher share of actives than the screen did. Unmarked numbers belong to inactive results. No stated cut-off is given here; in the data, active means inhibition above about 85%; inactive means the rest.

This experiment can be described thus: growth inhibition of S. aureus RN4220, primary screen, OD600 (AID 1259311).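 Further: plate controls were untreated cells for no effect and reference antibiotic for full effect.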 The note with it: OD600, 16 h, stronger effect = higher value.
Regarding `CC(C)c1nnc(NC(=O)COC(=O)/C=C/c2ccc([N+](=O)[O-])cc2)s1`, the inhibition is -2.74%.

Consider `C=CCn1c(CNc2ccccc2)nnc1SCC(=O)NN=Cc1ccccc1O`, for which the inhibition was 1.54%.

For the compound `CCOC(=O)C=c1sc(=Cc2c(OCC)ccc3ccccc23)c(=O)n1CC(=O)NCC1CCCO1` (stereo not given), the inhibition is -2.12%.

As for `CCCCN1C(=S)NCC1Cc1ccc(O)cc1` (stereo not given), the inhibition was 4.99%.

For `CCCCCCCCn1c2c(c(=N)c3c1CCC3)CCCC2`, the inhibition is 100% (active).

As for `CCOc1cc(C=NO)ccc1OCc1ccccc1F`, the inhibition was 7.66%.

In the case of `Cc1nc2cc(NC(=O)Nc3cccc(F)c3)ccc2n1C`, the inhibition is 2.6%.

Consider `CCCc1ccc(OCC(=O)NNC(=S)NC(=O)c2ccco2)cc1`, for which the inhibition was 102% (active).

As for `O=C(NN=Cc1cccc(OCC(=O)N2CCCC2)c1)C(=O)Nc1ccccc1F`, the inhibition was 5.07%.

In the case of `Cc1ccc(S(=O)(=O)N(Cc2cccc([N+](=O)[O-])c2)C(=O)N2CCN(C)CC2)cc1`, the inhibition was 2.8%.

With `COc1ccc(CCN2C(=O)CSC2=NNC(=O)c2cccs2)cc1OC`, the inhibition is 2.01%.

As to `CC(=O)OC1CC[C@@]2(C)C(CCC3C4CCC(C(C)O)[C@@]4(C)CC(=O)C32)C1` (stereo not given in full), the inhibition was 3.21%.

As to `O=C(CN1CCSCC1)NN=Cc1ccc(F)cc1F`, the inhibition is 6.36%.

As to `OCc1ccc(OCCCOc2cccc3cccnc23)cc1`, the inhibition was 4.11%.

Turning to `COc1ccc(CS(=O)/C(Cl)=C(/Cl)C(=O)Nc2ccc(OC)nc2)cc1` (stereo not given), the inhibition is 1.8%.

As to `COc1ccc2c(c1)C(=O)CC(c1ccccc1)O2` (stereo not given), the inhibition is 2.06%.

Regarding `Cc1ccccc1NC(=O)C(C)ON=Cc1cccc([N+](=O)[O-])c1` (stereo not given), the inhibition was 4.13%.

For the compound `O=C(c1ccncc1)c1ccc([N+](=O)[O-])cc1`, the inhibition is 75% (active).

For `COc1ccc(C2C=CCN(C(=O)Nc3ccccc3-c3ccccc3)CC(=O)N2Cc2ccc(F)cc2)cc1` (stereo not given), the inhibition is 4.3%.

On to `C/[N+]([O-])=C\c1ccc([N+](=O)[O-])o1`, for which the inhibition is 97.6% (active).

On to `COc1ccc(NC(=O)/C(Cl)=C(/Cl)S(=O)Cc2ccc(C)cc2)cn1` (stereo not given), for which the inhibition was 93.4% (active).

Turning to `COc1ccc(C=NNC(=O)c2ccccc2OC)cc1COc1ccccc1[N+](=O)[O-]`, the inhibition was 4.25%.

On to `COc1ccc(CN(Cc2ccc(OC)cc2)C(=O)c2cccs2)cc1`, for which the inhibition was 6.45%.

Turning to `CCOC1OC(C(=O)N2CCCCCCC2)=CC(c2ccc(C(F)(F)F)cc2)C1CCCO` (stereo not given), the inhibition was 7.41% and 6.78%.

Take `O=C(O)c1ccc(NN=Cc2cc3ccccc3nc2Cl)cc1`: the inhibition is -0.883%.
